What all share (assay): DAPPL (digital affinity profiling via proximity ligation, sequencing); 10 mM Tris-HCl pH 7.5, 50 mM NaCl, 1 mM DTT, 4% glycerol, room temperature, 30 min; GST-TFs on glutathione beads, 16-mer random dsDNA library, 0.1% formaldehyde crosslink after washing; high values mean tight binding
Common to all, as to conditions: protein: recombinant; tags: N-terminal GST; dsDNA, one strand shown

The target of one experiment is T1, ERF (Homo sapiens, UniProt P50548 1-548).
T1 sequence: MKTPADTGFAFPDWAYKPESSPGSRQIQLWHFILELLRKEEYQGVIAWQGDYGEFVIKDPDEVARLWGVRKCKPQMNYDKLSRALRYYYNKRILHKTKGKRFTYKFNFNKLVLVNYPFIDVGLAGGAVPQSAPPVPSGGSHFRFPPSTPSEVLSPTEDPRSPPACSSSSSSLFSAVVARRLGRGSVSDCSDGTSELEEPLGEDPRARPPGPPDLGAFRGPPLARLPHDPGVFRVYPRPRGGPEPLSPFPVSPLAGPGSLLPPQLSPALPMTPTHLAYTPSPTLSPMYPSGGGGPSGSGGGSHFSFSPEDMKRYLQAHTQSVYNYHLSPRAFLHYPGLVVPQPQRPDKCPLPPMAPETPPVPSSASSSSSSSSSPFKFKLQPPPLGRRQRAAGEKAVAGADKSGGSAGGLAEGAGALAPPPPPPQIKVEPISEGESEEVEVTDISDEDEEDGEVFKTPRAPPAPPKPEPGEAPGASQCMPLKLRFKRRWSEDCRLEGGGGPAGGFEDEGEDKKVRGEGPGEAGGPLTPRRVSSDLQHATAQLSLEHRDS
The method, boiled down: (§1)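 In yeast, human transcription factors were expressed with a GST fusion, then pulled down on glutathione beads and given DNA barcodes. Pooled with a tag-only sample, they were exposed to 200 nmole of a 16-mer random double-stranded DNA library (Tris/NaCl/DTT/glycerol buffer, room temperature, 30 min), washed, crosslinked with 0.1% formaldehyde, proximity-ligated using BsaI/T4 ligase for 1 h at 37 °C, PCR-amplified and read on an Illumina NextSeq500. Each hexamer's frequency of reads for a factor, divided by the matching frequency for the tag-only sample, gives the binding signal.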

A further experiment deals with T2, ETV3L (Homo sapiens, UniProt Q6ZN32 1-361).
T2 sequence: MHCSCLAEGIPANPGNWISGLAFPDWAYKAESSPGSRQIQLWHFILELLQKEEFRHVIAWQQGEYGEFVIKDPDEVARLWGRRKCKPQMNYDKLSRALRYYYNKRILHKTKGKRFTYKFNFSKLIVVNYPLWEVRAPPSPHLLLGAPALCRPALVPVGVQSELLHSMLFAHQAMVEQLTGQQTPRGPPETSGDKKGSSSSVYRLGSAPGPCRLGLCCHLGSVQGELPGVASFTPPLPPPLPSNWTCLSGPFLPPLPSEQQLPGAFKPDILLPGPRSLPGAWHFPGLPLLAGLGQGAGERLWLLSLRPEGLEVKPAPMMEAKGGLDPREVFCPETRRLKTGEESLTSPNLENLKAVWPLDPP
The method, boiled down: as §1

The target in another experiment is T3, ETS2 (Homo sapiens, UniProt P15036 1-469).
T3 sequence: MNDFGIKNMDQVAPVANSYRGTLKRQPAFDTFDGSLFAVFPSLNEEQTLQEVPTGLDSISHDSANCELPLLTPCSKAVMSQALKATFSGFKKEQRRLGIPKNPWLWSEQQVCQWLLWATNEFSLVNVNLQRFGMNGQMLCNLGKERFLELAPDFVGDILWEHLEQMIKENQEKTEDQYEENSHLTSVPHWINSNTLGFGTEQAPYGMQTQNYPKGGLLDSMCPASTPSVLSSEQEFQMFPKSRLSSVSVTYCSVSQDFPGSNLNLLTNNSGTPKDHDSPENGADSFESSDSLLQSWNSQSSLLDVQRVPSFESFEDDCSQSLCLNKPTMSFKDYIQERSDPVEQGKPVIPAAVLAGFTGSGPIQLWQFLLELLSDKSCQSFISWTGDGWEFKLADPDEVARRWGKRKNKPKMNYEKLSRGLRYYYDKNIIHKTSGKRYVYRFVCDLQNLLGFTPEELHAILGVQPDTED
The method, boiled down:
as §1

In a further experiment the target is T4, SPDEF (Homo sapiens, UniProt O95238 1-335).
T4 sequence: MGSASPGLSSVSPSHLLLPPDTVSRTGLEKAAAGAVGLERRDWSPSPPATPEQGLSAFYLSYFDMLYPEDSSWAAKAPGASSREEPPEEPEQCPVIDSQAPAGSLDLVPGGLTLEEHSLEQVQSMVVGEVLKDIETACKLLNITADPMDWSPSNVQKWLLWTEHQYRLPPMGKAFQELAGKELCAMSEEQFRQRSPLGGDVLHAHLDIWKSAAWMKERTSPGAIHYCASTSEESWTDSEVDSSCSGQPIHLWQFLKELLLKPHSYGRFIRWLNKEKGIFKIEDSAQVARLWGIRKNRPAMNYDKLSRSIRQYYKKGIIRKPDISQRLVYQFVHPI
In a few lines: as §1

A further experiment deals with T5, ETV7 (Homo sapiens, UniProt Q9Y603 1-341).
T5 sequence: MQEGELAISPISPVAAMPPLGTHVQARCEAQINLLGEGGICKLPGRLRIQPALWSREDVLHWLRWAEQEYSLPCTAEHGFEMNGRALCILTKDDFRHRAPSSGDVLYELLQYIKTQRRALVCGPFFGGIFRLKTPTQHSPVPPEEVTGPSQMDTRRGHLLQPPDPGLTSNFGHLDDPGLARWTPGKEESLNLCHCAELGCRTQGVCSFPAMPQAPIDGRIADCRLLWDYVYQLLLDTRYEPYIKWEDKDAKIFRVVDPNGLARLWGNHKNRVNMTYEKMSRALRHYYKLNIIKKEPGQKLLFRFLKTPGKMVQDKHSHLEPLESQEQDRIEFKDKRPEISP
The method, boiled down:
as §1

The target in another experiment is T6, ELF5 (Homo sapiens, UniProt Q9UKW6-2 1-255).
T6 sequence: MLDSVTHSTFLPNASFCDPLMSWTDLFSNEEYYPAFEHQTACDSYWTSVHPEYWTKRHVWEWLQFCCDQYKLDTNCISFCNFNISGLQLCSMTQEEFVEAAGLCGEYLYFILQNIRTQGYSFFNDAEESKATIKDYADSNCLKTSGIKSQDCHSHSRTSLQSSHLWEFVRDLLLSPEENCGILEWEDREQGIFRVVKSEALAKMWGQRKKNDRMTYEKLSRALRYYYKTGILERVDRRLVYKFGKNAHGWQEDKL
In a few lines:
as §1

For another experiment, the target named is T7, ETV3 (Homo sapiens, UniProt P41162-2 1-143).
T7 sequence: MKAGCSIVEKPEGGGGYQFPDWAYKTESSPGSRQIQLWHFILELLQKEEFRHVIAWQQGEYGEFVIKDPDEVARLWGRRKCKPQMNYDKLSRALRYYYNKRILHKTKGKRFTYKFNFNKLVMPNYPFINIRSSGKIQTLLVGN
In a few lines:
as §1

The target of the next experiment is ETV6 (Homo sapiens, UniProt P41212 1-452). The method, boiled down: as §1
ETV6, sequence (P41212 whole entry): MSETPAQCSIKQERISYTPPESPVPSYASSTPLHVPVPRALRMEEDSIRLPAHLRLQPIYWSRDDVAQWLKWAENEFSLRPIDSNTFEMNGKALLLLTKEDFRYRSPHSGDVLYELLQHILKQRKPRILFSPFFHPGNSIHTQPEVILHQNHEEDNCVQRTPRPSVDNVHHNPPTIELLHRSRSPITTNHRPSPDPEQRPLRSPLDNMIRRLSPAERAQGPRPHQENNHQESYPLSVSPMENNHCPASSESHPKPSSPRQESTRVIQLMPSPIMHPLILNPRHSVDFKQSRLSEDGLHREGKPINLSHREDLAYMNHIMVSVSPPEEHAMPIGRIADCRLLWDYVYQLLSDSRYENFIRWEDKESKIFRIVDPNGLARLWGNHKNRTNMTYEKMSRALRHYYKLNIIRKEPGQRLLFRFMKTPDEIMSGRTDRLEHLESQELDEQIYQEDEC

Consider CTGCTG, for which the binding signal with ERF is 1.08 fold enrichment (6-mer frequency, TF over GST control); with ETV3L it was 1.3 fold enrichment (6-mer frequency, TF over GST control); with ETS2, 1.36 fold enrichment (6-mer frequency, TF over GST control); in the experiment with SPDEF, 1.26 fold enrichment (6-mer frequency, TF over GST control); in the experiment with ETV7, 1.13 fold enrichment (6-mer frequency, TF over GST control); with ELF5 it was 1.27 fold enrichment (6-mer frequency, TF over GST control). Besides, the binding signal with ETV3 is 1.27 fold enrichment (6-mer frequency, TF over GST control); with ETV6, 1.22 fold enrichment (6-mer frequency, TF over GST control).
ATACGA: the binding signal with ERF was 1.17 fold enrichment (6-mer frequency, TF over GST control); with ETV3L, 1.1 fold enrichment (6-mer frequency, TF over GST control); in the experiment with ETS2, 1.17 fold enrichment (6-mer frequency, TF over GST control); with SPDEF, 1.18 fold enrichment (6-mer frequency, TF over GST control); with ETV7, 1.11 fold enrichment (6-mer frequency, TF over GST control); with ELF5, 1.17 fold enrichment (6-mer frequency, TF over GST control). Besides, the binding signal was 1.11 fold enrichment (6-mer frequency, TF over GST control) in the experiment with ETV3 and 1.08 fold enrichment (6-mer frequency, TF over GST control) in the experiment with ETV6.
With TATGGG, the binding signal in the experiment with ERF is 1.19 fold enrichment (6-mer frequency, TF over GST control); with ETV3L, 1.13 fold enrichment (6-mer frequency, TF over GST control); with ETS2 it was 1.15 fold enrichment (6-mer frequency, TF over GST control); in the experiment with SPDEF, 1.14 fold enrichment (6-mer frequency, TF over GST control); in the experiment with ETV7 it was 1.24 fold enrichment (6-mer frequency, TF over GST control); with ELF5, 1.16 fold enrichment (6-mer frequency, TF over GST control). Besides, the binding signal is 1.17 fold enrichment (6-mer frequency, TF over GST control) with ETV3 and 1.34 fold enrichment (6-mer frequency, TF over GST control) with ETV6.
In the case of GTTATT, the binding signal in the experiment with ERF is 1.12 fold enrichment (6-mer frequency, TF over GST control); in the experiment with ETV3L, 1.13 fold enrichment (6-mer frequency, TF over GST control); with ETS2, 1.14 fold enrichment (6-mer frequency, TF over GST control); with SPDEF it was 1.04 fold enrichment (6-mer frequency, TF over GST control); with ETV7, 1.29 fold enrichment (6-mer frequency, TF over GST control); with ELF5, 1.21 fold enrichment (6-mer frequency, TF over GST control). Also, the binding signal was 1.2 fold enrichment (6-mer frequency, TF over GST control) in the experiment with ETV3 and 1.2 fold enrichment (6-mer frequency, TF over GST control) in the experiment with ETV6.
Consider GCACTT, for which the binding signal with ERF was 1.61 fold enrichment (6-mer frequency, TF over GST control); in the experiment with ETV3L, 1.84 fold enrichment (6-mer frequency, TF over GST control); with ETS2 it was 1.76 fold enrichment (6-mer frequency, TF over GST control); with SPDEF, 1.91 fold enrichment (6-mer frequency, TF over GST control); with ETV7 it was 1.92 fold enrichment (6-mer frequency, TF over GST control); in the experiment with ELF5, 1.88 fold enrichment (6-mer frequency, TF over GST control). Also, the binding signal with ETV3 was 1.94 fold enrichment (6-mer frequency, TF over GST control); in the experiment with ETV6 it was 2 fold enrichment (6-mer frequency, TF over GST control).
For the sequence TTCCGC, the binding signal was 2.75 fold enrichment (6-mer frequency, TF over GST control) with ERF; 2.9 fold enrichment (6-mer frequency, TF over GST control) in the experiment with ETV3L; 3.21 fold enrichment (6-mer frequency, TF over GST control) with ETS2; 2.77 fold enrichment (6-mer frequency, TF over GST control) with SPDEF; 3.02 fold enrichment (6-mer frequency, TF over GST control) in the experiment with ETV7; 4.41 fold enrichment (6-mer frequency, TF over GST control) with ELF5. Moreover, the binding signal in the experiment with ETV3 was 3.37 fold enrichment (6-mer frequency, TF over GST control); with ETV6 it was 3.62 fold enrichment (6-mer frequency, TF over GST control).
Regarding ATCATC, the binding signal with ERF is 1.08 fold enrichment (6-mer frequency, TF over GST control); with ETV3L, 1.23 fold enrichment (6-mer frequency, TF over GST control); with ETS2, 1.25 fold enrichment (6-mer frequency, TF over GST control); with SPDEF it was 1.16 fold enrichment (6-mer frequency, TF over GST control); with ETV7, 1 fold enrichment (6-mer frequency, TF over GST control); in the experiment with ELF5, 1.17 fold enrichment (6-mer frequency, TF over GST control). The binding signal is 1.23 fold enrichment (6-mer frequency, TF over GST control) in the experiment with ETV3 and 1.1 fold enrichment (6-mer frequency, TF over GST control) in the experiment with ETV6.
Take CTCTAT: the binding signal in the experiment with ERF is 1.22 fold enrichment (6-mer frequency, TF over GST control); with ETV3L it was 1.14 fold enrichment (6-mer frequency, TF over GST control); with ETS2, 1.16 fold enrichment (6-mer frequency, TF over GST control); with SPDEF, 1.16 fold enrichment (6-mer frequency, TF over GST control); with ETV7, 1.18 fold enrichment (6-mer frequency, TF over GST control); with ELF5 it was 1.14 fold enrichment (6-mer frequency, TF over GST control). Besides, the binding signal was 1.08 fold enrichment (6-mer frequency, TF over GST control) with ETV3 and 1.06 fold enrichment (6-mer frequency, TF over GST control) with ETV6.
Turning to TTATGA, the binding signal with ERF is 1.23 fold enrichment (6-mer frequency, TF over GST control); in the experiment with ETV3L, 1.22 fold enrichment (6-mer frequency, TF over GST control); in the experiment with ETS2, 1.13 fold enrichment (6-mer frequency, TF over GST control); in the experiment with SPDEF, 1.13 fold enrichment (6-mer frequency, TF over GST control); in the experiment with ETV7 it was 1.12 fold enrichment (6-mer frequency, TF over GST control); with ELF5 it was 1.09 fold enrichment (6-mer frequency, TF over GST control). Besides, the binding signal with ETV3 was 1.21 fold enrichment (6-mer frequency, TF over GST control); in the experiment with ETV6 it was 1.19 fold enrichment (6-mer frequency, TF over GST control).
